Our source for the inhibition values is ChEMBL document CHEMBL3433997, “St. Jude Leishmania screening dataset” (2016).

Common to all, as to type: functional
For assay [1], the target named is Solute carrier family 2, facilitated glucose transporter member 1 (Homo sapiens) (UniProt P11166). Put plainly: ST_JUDE_LEISH: Cytotoxicity at 2uM final concentration against transgenic Leishmania Mexicana promastigotes LmGLUT1 that are glucose transport deficient and complemented with the human glucose transporter GLUT1. Activity is measured by DNA content using SYBR green in vitro.
Chain of Solute carrier family 2, facilitated glucose transporter member 1 (Homo sapiens) (P11166 whole entry): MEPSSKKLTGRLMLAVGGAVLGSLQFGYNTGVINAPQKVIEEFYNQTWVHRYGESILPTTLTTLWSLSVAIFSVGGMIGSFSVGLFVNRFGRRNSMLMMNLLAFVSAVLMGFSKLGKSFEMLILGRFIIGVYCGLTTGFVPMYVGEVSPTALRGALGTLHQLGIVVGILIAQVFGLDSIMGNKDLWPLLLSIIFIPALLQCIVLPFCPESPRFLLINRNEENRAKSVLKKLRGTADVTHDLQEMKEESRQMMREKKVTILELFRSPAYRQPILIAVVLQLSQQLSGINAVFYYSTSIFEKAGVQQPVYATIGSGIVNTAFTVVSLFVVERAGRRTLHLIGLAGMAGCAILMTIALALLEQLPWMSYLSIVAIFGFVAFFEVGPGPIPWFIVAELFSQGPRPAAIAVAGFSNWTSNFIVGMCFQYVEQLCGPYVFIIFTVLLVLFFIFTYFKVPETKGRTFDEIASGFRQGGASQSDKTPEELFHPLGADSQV

Assay [2] addresses Hexose transporter 1 (Plasmodium falciparum) (UniProt O97467). Put plainly: ST_JUDE_LEISH: Cytotoxicity at 2uM final concentration against transgenic Leishmania Mexicana promastigotes LmPfHT that are glucose transport deficient and complemented with the Plasmodium falciparum hexose transporter. Activity is measured by DNA content using SYBR green in vitro.
In assay [3] the target is Glucose transporter (Leishmania mexicana) (UniProt O61059). Kind of assay: ST_JUDE_LEISH: Cytotoxicity at 2uM final concentration against transgenic Leishmania Mexicana promastigotes LmGT2 that are glucose transport deficient and complemented with the L. Mexicana glucose transporter 2. Activity is measured by DNA content using SYBR green in vitro.

Regarding `COc1cc(F)c2ncc(Cl)c(C(O)CN3CCC(NC(=O)c4ccc5c(c4)NC(=O)CS5)CC3)c2c1` (stereo not drawn), the results for the inhibition in assay [1], in assay [2] and in assay [3] were 8.37%, 7.69% and 4.11%, respectively.

For `CC(C(=O)OCCOCn1cnc2c(=O)[nH]c(N)nc21)N(C)C(=O)OC(C)(C)C` (stereo not drawn), the inhibition is -2.44% in assay [1], -1.51% in assay [2] and -3.59% in assay [3].

Regarding `Cc1ccccc1C1CCN(C2CCC(NC(=O)c3ccc(-c4ccccc4F)o3)CC2)CC1` (stereo not drawn), the inhibition in assay [1] turned out to be 3.69%; in assay [2] it was 2.49%; in assay [3] it was 1.85%.

With `Cc1cc(=O)c2cc(Oc3cccc(OC(F)(F)F)c3)ccc2[nH]1`, the results for the inhibition in assay [1], in assay [2] and in assay [3] were 1.1%, 2.75% and 4.49%, respectively.

For `CCNc1cc(C(=O)N[C@@H](Cc2ccccc2)[C@H](O)CNC(CC)c2cccc(Cl)c2)cc(N2CCCC2=O)c1` (stereo partly drawn), the values for the inhibition in assay [1], in assay [2] and in assay [3] were 3.51%, -0.75% and 3.68%, respectively.

On to `COc1cc(F)c2ncc(Cl)c(CCN3CCC(NCc4ccc5c(n4)NC(=O)CS5)CC3)c2c1`, for which the inhibition in assay [1] was 8.34%; in assay [2], 8.44%; in assay [3], -2.08%.

On to `CN(C)CC1CCCN1Cc1ccccc1-c1cnn(C)c(=O)c1Oc1cccc(C#N)c1` (stereo not drawn), for which the inhibition came out at 1.03% in assay [1], 1.03% in assay [2] and 3.52% in assay [3].

Turning to `C=CCc1ccc(C2CCN(CCCCNC(=O)c3ccc(NC(=O)c4ccc(Cl)cc4)cc3)CC2)cc1`, the results for the inhibition in assay [1], in assay [2] and in assay [3] were 0.91%, 0.58% and 0.46%, respectively.

In the case of `COCCNCc1ccc(-c2cccc(CN(C(=O)NCCc3ccccc3)C3CCN(Cc4ccccc4)CC3)c2)cc1`, the inhibition in assay [1] was 1.13%; in assay [2], -0.26%; in assay [3] it was -1.5%.

For `CN(C)CCOc1cc(NC(=O)c2ccc(-c3ccc(Cl)cc3Cl)cc2)ccc1-c1ccccc1`, the inhibition in assay [1] was 0.11%; in assay [2], 0.95%; in assay [3], -0.43%.

For the compound `CS(=O)(=O)c1ccc(CCNCc2ccc(-c3ccc(CN(C(=O)c4cccc(C#N)c4)C4CCN(Cc5ccccc5)CC4)cc3)nc2)cc1`, the inhibition stood at 5.06% in assay [1], 4.14% in assay [2] and 5.74% in assay [3].

In the case of `CSc1nccc(-c2ccc3ccnc(N)c3c2)n1`, the inhibition in assay [1] worked out at 11.2%; in assay [2], 10.7%; in assay [3], 9.37%.

Consider `O=C(/C=C/c1ccc(Cl)c(Cl)c1)NCCCCCN1CCCN(C(=O)Nc2ccc(F)c(Cl)c2)CC1`, for which the values for the inhibition in assay [1], in assay [2] and in assay [3] were 1.23%, 1.72% and 3.64%, respectively.

In the case of `COc1ccc2nccc([C@@H](O)CN3CCC(NC(=O)C(c4ccsc4)N4CCN(c5ccccc5)CC4)CC3)c2c1` (stereo partly drawn), the values for the inhibition in assay [1], in assay [2] and in assay [3] were 4.17%, 3.07% and 1.54%, respectively.

With `CCCNC[C@@H](O)[C@H](Cc1ccccc1)NC(=O)c1cc2c3c(c1)c(CC)cn3CCS(=O)(=O)N2C`, the inhibition was -2.56% in assay [1], 0.74% in assay [2] and 0.44% in assay [3].

With `Nc1nc2c(cnn2CCCCCCCP(=O)(O)O)c(=O)[nH]1`, the inhibition was -0.8% in assay [1], 0.25% in assay [2] and -0.36% in assay [3].

On to `O=C1c2ccccc2C(=O)N1c1ccc(S(=O)(=O)N2CCOCC2)cc1`, for which the inhibition worked out at 8.7% in assay [1], 6.66% in assay [2] and 8.08% in assay [3].

For the compound `Cc1cc(Nc2ccc(C(C)(C)C)cc2)c2[nH]ncc2n1`, the figures for the inhibition in assay [1], in assay [2] and in assay [3] were 16.1%, 26.2% and 4.28%, respectively.

Regarding `Oc1cccc(CNCCCN(Cc2ccccc2)c2ccccc2)c1`, the inhibition in assay [1] was 1.74%; in assay [2] it was -0.63%; in assay [3], 0.16%.

For the compound `Cc1cc(Nc2ncc(Cl)c(Nc3ccccc3C(N)=O)n2)n[nH]1`, the inhibition was -1.31% in assay [1], 2.51% in assay [2] and 3.02% in assay [3].

As to `CN1CCC(NCc2ccc(-c3ccc(S(=O)(=O)NC4CCC4)s3)cc2)CC1`, the inhibition in assay [1] was 3.46%; in assay [2], 1.25%; in assay [3], 0.74%.

In the case of `O=C(Nc1cccc(-c2nn3ccccc3c2-c2ccnc(Nc3ccc(NCCCN4CCOCC4)c(F)c3)n2)c1)c1c(F)cccc1F`, the values for the inhibition in assay [1], in assay [2] and in assay [3] were 46.9%, 30.5% and 5.22%, respectively.

In the case of `COc1cc(Nc2ccnc3ccc(C(C)(C)C)cc23)cc(OC)c1OC`, the inhibition worked out at 0.32% in assay [1], 0.17% in assay [2] and 1.66% in assay [3].

On to `O=C(NCCN1CCOCC1)c1ccc(CNC(=O)c2ccc(O)c(-c3ccc(Cl)c(Cl)c3)c2)cc1`, for which the inhibition in assay [1] was found to be 1.82%; in assay [2], 2.76%; in assay [3], 1.84%.

Regarding `CC(C)(C)c1ccc(NC(=O)N[C@@H]2CCN(c3ccnc4ccccc34)C2)cc1`, the inhibition in assay [1] was 0.09%; in assay [2] it was -0.25%; in assay [3] it was 0.79%.

In the case of `CN(C)CCNc1ncnc2c1[nH]c1ccc(Cl)cc12`, the figures for the inhibition in assay [1], in assay [2] and in assay [3] were 3.7%, 3.91% and 2.92%, respectively.

On to `O=C(Cc1ccc(NC(=O)c2ccc(O)c(-c3ccc(Cl)c(Cl)c3)c2)cc1)NCCc1ccc(Cl)c(Cl)c1`, for which the values for the inhibition in assay [1], in assay [2] and in assay [3] were 2.01%, 2.38% and -0.6%, respectively.

As for `Cc1cc(F)ccc1Nc1nc(N(C)c2ccccc2)c2cc(OCCN(C)C)ccc2n1`, the inhibition in assay [1] turned out to be 7.87%; in assay [2] it was 6.84%; in assay [3], 2.04%.

For `COc1ccc2ncc(F)c(CCN3CC(O)C(CNCc4ccc5oc(=O)ccc5c4)C3)c2n1` (stereo not drawn), the results for the inhibition in assay [1], in assay [2] and in assay [3] were 8.17%, 6.29% and 5.19%, respectively.

As for `CC(C)CNCc1cccc(-c2ccc(CN(C(=O)NCCc3ccccc3)C3CCN(Cc4ccccc4)CC3)cc2)c1`, the inhibition in assay [1] turned out to be 75.8%; in assay [2] it was 79.1%; in assay [3], 56.8%.

As for `c1ccc(CCNc2nc(NCC(c3ccccc3)c3ccccc3)c3nc[nH]c3n2)cc1`, the results for the inhibition in assay [1], in assay [2] and in assay [3] were 4.2%, 3.7% and 1.17%, respectively.

Regarding `CCC(C)NS(=O)(=O)c1ccc2nc(Nc3ccc(C)c(Cl)c3)n(C(C)C(C)C)c2c1` (stereo not drawn), the inhibition in assay [1] worked out at 2.38%; in assay [2], 2.08%; in assay [3], 1.6%.

As for `CCN(Cc1ccccc1)C1CCN(Cc2cc(Br)ccc2O)CC1`, the inhibition came out at 2.39% in assay [1], 2.05% in assay [2] and 2.71% in assay [3].

For `CC(C)c1ccc(NC(=O)c2ccc(C(=O)NCC3CCN(CC4CCCCC4)CC3)cc2)cc1`, the inhibition in assay [1] came out at 3.12%; in assay [2], 1.53%; in assay [3] it was 1.95%.

For `Cc1ccc(NC(=O)Nc2cccc(Cl)c2)cc1-c1ccc(C(=O)Nc2ccncc2)cc1`, the inhibition in assay [1] was -1.84%; in assay [2], -1.56%; in assay [3], -1.5%.

Turning to `COc1ccc(CNCc2ccsc2)cc1-c1ccc(S(=O)(=O)NCCN2CCCC2)c(C)c1`, the inhibition is -0.35% in assay [1], -1.19% in assay [2] and -4.07% in assay [3].

As usually defined, the inhibition is the drop in the measured response relative to a control, in per cent.
